About 83,000 compounds went through this panel and 20% of them were active in at least one assay; those are over-represented in the sample as a whole.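 Note: values are percent growth. 100 is the growth of untreated cells, values between 100 and 0 indicate rising inhibition; between -100 and 0 indicates cell death.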 Unmarked numbers belong to inactive results. Activity calls are given as the source filed them. The calls were made as follows: active = growth percent below 10; inactive = the rest.

Among the test systems are SK-MEL-2 melanoma; EKVX NSCLC; SN12C renal; UO-31 renal; TK-10 renal; ACHN renal; CAKI-1 renal; A498 renal; CCRF-CEM leukemia; MOLT-4 leukemia.
Test in all cases: NCI-60 one-dose screen, 48 h (100 = growth as untreated, 0 = no growth, -100 = all killed)
Holding throughout (details): 10 µM unless noted

As for `CC1=C(C(=O)OCc2ccccc2)C(c2c(O)cc(O)cc2O)n2c(nc3ccccc32)N1` (stereo not given), the growth with SK-MEL-2 melanoma was 58%; in the test on EKVX NSCLC, 54.4%; in the test with SN12C renal, 74.8%; in the test with UO-31 renal, 46.4%; in the test on TK-10 renal, 87.9%; with ACHN renal, 46.6%. The growth in the test with CAKI-1 renal is 39.4%; with A498 renal it was 102%; in the test on CCRF-CEM leukemia, 38.1%; in the test on MOLT-4 leukemia it was 60.6%.
Consider `Cc1occc1C(=O)NN1C(=O)/C(=C/C=C/c2ccc([N+](=O)[O-])o2)SC1=S`, for which the growth in the test with SK-MEL-2 melanoma was -71.8% (active); in the test on EKVX NSCLC it was -52.1% (active); in the test on SN12C renal, -88.1% (active); in the test with UO-31 renal, -96.3% (active); in the test on TK-10 renal, -49.7% (active); with ACHN renal, -100% (active). For the same compound, the growth in the test on CAKI-1 renal is -59.7% (active); with A498 renal, 95.3%; with CCRF-CEM leukemia, 0.965% (active); in the test on MOLT-4 leukemia, 5.26% (active).
Regarding `CCCCCCCS(=O)(=O)N1CCCC(C(=O)Nc2nc3ccc(NC(=O)c4ccc(F)c(OC)c4F)cc3s2)C1` (stereo not given), the growth with SK-MEL-2 melanoma is 58.9%; in the test on EKVX NSCLC, 55.7%; with SN12C renal, 51.3%; with UO-31 renal, 67.9%; in the test with TK-10 renal, 85.9%; in the test with ACHN renal, 53%. The growth is 59% with CAKI-1 renal, 89.4% in the test with A498 renal, 50.2% in the test on CCRF-CEM leukemia and 59.7% in the test with MOLT-4 leukemia.
`COc1cc(C2CC(c3cc(OC)c(OC)c(OC)c3)=NN2C(C)=O)ccc1OCc1ccccc1` (stereo not given): the growth in the test on SK-MEL-2 melanoma is 21.3%; with EKVX NSCLC, 32.6%; with SN12C renal it was 41.1%; with UO-31 renal it was 8.63% (active); with TK-10 renal, 32.1%; with ACHN renal, 28.2%. In addition, the growth in the test on CAKI-1 renal is 29%; with A498 renal it was 55.1%; with CCRF-CEM leukemia it was 40.2%; in the test with MOLT-4 leukemia, 8.79% (active).
Consider `COc1cc(C2CC(c3cc(OC)c(OC)c(OC)c3)=NN2c2ccccc2)ccc1OCc1ccc(C)cc1` (stereo not given), for which the growth with SK-MEL-2 melanoma was 88.1%; with EKVX NSCLC, 94.1%; in the test on SN12C renal it was 95.1%; in the test on UO-31 renal, 84.8%; with TK-10 renal, 118%; with ACHN renal, 99.6%. For the same compound, the growth with CAKI-1 renal was 77.8%; in the test with A498 renal, 102%; in the test with CCRF-CEM leukemia, 106%; in the test on MOLT-4 leukemia, 91.6%.
For the compound `COc1c(F)ccc(C(=O)Nc2ccc3nc(NC(=O)C4CCCN(S(=O)(=O)c5ccc(C(F)(F)F)cc5)C4)sc3c2)c1F` (stereo not given), the growth is 84.7% in the test on SK-MEL-2 melanoma; 103% with EKVX NSCLC; 82.4% with SN12C renal; 55.3% in the test on UO-31 renal; 99.9% in the test on TK-10 renal; 72.3% in the test with ACHN renal. In addition, the growth with CAKI-1 renal is 61.2%; in the test on A498 renal, 96.7%; with CCRF-CEM leukemia, 89.5%; in the test with MOLT-4 leukemia it was 47.2%.
Regarding `C#CCOc1cc(N(CC)CC)ccc1C(C(=O)NC(C)(C)C)N(C(=O)C1CCc2cc(F)ccc2O1)c1ccccc1Br` (stereo not given), the growth is 3.66% (active) in the test with SK-MEL-2 melanoma; 60.4% with EKVX NSCLC; 56.3% with SN12C renal; 43.4% in the test on UO-31 renal; 86.3% with TK-10 renal; 42.1% with ACHN renal. Further, the growth with CAKI-1 renal is 44.7%; with A498 renal, 80.9%; with CCRF-CEM leukemia, 57.5%; in the test on MOLT-4 leukemia, 14.4%.
On to `CCOP(=O)(OCCCl)c1nc(-c2ccc(C)cc2)oc1NCc1ccccc1` (stereo not given), for which the growth with SK-MEL-2 melanoma is 87%; in the test on EKVX NSCLC it was 67.2%; in the test with SN12C renal it was 70.4%; in the test with UO-31 renal, 52.5%; with TK-10 renal it was 100%; in the test on ACHN renal, 80%. Also, the growth in the test on CAKI-1 renal is 49.5%; with A498 renal, 99.3%; in the test with CCRF-CEM leukemia it was 72.4%; in the test on MOLT-4 leukemia it was 43.6%.
As for `COc1cc2oc(-c3cccc(NC(=O)[C@H](CC(N)=O)NC(=O)OC(C)(C)C)c3)cc(=O)c2c(OC)c1OC`, the growth is 103% with SK-MEL-2 melanoma; 99.1% in the test on EKVX NSCLC; 96.9% with SN12C renal; 80.1% in the test on UO-31 renal; 118% in the test with TK-10 renal; 80.7% in the test with ACHN renal. In addition, the growth in the test with CAKI-1 renal is 84.5%; in the test on A498 renal, 93.8%; in the test with CCRF-CEM leukemia, 54.5%; in the test on MOLT-4 leukemia it was 65.1%.
Regarding `COc1ccc(C2=NN(C(C)=O)C(c3ccc(OCc4ccc(Cl)cc4)c(OC)c3)C2)cc1OC` (stereo not given), the growth with SK-MEL-2 melanoma was 44.1%; in the test with EKVX NSCLC, 46.3%; in the test with SN12C renal, 43.2%; with UO-31 renal, 22.4%; in the test on TK-10 renal it was 44.1%; in the test with ACHN renal, 42.9%. The growth in the test on CAKI-1 renal is 47.2%; in the test on A498 renal it was 64.9%; with CCRF-CEM leukemia it was 50.1%; in the test on MOLT-4 leukemia, 20.5%.
On to `COc1cc(/C=C/C(=O)c2ccc(C)cc2)ccc1Oc1nc(Nc2ccc(F)cc2)nc(N(C)C)n1`, for which the growth is 44.9% in the test with SK-MEL-2 melanoma; 60.6% with EKVX NSCLC; 17.4% in the test on SN12C renal; 36.2% in the test on UO-31 renal; 77.3% in the test on TK-10 renal; 3.65% (active) with ACHN renal. The growth in the test with CAKI-1 renal is 35.6%; in the test on A498 renal it was 66.3%; in the test on CCRF-CEM leukemia, 17%; in the test with MOLT-4 leukemia, 9.34% (active).
Take `Cc1ccc(C(=O)NN2C(=O)/C(=C/C=C/c3ccc([N+](=O)[O-])o3)SC2=S)cc1`: the growth was -89.8% (active) with SK-MEL-2 melanoma; -97% (active) in the test with EKVX NSCLC; -89.3% (active) with SN12C renal; -100% (active) in the test on UO-31 renal; -98.3% (active) with TK-10 renal; -100% (active) with ACHN renal. The growth with CAKI-1 renal was -100% (active); in the test with A498 renal, -73.3% (active); in the test on CCRF-CEM leukemia, 4.08% (active); with MOLT-4 leukemia, 9.73% (active).
On to `O=C1/C(=C/C2=Cc3ccccc3OC2)SC(=S)N1c1ccccc1F`, for which the growth in the test with SK-MEL-2 melanoma was 107%; in the test with EKVX NSCLC, 98.8%; in the test with SN12C renal, 103%; in the test on UO-31 renal, 82.6%; in the test on TK-10 renal, 105%; with ACHN renal, 107%. For the same compound, the growth was 99.1% in the test on CAKI-1 renal, 122% with A498 renal, 97.5% in the test on CCRF-CEM leukemia and 95.2% in the test with MOLT-4 leukemia.
